# In PubChem BioAssay AID1159506 (National Center for Advancing Translational Sciences (NCATS), 2015):
# Over roughly 59,000 sequences, the read-out has its median near -0.00055; the lowest 2% begin near -2. The sample as a whole holds a higher share of the lowest values than the screen did.
# Assay: Identification of proteins required for the processing of the EWS-FLI1 nascent transcript;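 further: robust z of luciferase light less the median z of siRNAs with the same seed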
# Conditions: TC32 Ewing sarcoma NR0B1-luc vs CMV-luc (EWS-FLI1 target promoter against control promoter), 48 h; screened at 20 nM (by protocol)
# Procedure, shortened: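 Genome-wide siRNA screen (Ambion v4.1, three siRNAs per gene, 20 nM final, RNAiMax) in Ewing sarcoma TC32 cells carrying NR0B1-promoter or CMV-promoter luciferase; OneGlo luciferase read 48 h post-transfection. Data normalized, z-score-MAD transformed and seed-adjusted.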
row,Sequence,seed-corrected z-score
1,UACACUCCUCUGAAGUUUG against ZNF396,-0.508
2,UUCAGGGCAUUUAAAGGGC against ZNF629,-0.898
3,UUGCGUUCAGGAAUAUCCG against MARK3,0.476
4,UGGGUUGUAGAGAUCUACC against AKAP4,0.156
5,UAUCUGGUAUGCUACGUCC against CCDC7,0.683
6,UUUGGGUCGUUGUACAUCU against AGBL4,-2.02
7,UAUGAUCGAACUUUUUGAG against RSG1,-2.03
8,UUGGUAUCAUCUUCUGUAG against PLXDC2,-0.075
9,UCCAUGACAAUGUCCACUC against VAT1,-0.662
10,UUUGUUCCAGGGAUGUACU against CYCS,0.577
11,UACUUGACUGAAAUGUCUC against ZNF829,-0.616
12,AGGGUAGAAAGAGUCGUCC against ANKRD33B,-2.3
13,UUUGGUGCACGUAACUUGG against C6orf203,-2.05
14,UUUGUCGUCACUGUAUUCC against ING5,-0.505
15,AUUUUGUCACUGGAAAGGC against OIP5,0.784
16,AGGAGACUCAGCUUGAUCC against SPATA45,-2.01
17,ACAGGGACUUGAACUGGGC against IFNL3,-2.31
18,UGUUCUAUAGGUAACACUC against ZNF559,-0.628
19,UUAUUUAUUGCCGCUCAGG against SFTA2,-2.64
20,UGUCAAGUCGGGUUCACCC against CCDC97,-0.229
21,UCUUGUCUACUAUCACUGC against PRR13,1.15

row,Sequence,seed-corrected z-score
1,UCUCGGUUCAUUUUCUUGA against HOXC10,0.936
2,UAUUUGGGUGGUUCAGUUG against NEK6,-0.0182
3,UCACUUCCUAUUCCCAUGG against PALM3,-1.4
4,UACCAGCUCACUGACAUGG against OR8B4,0.0124
5,UUUCCUCUAGGAAGCAUCU against TRIM17,0.172
6,UAAGGUCCCAGAAAGGCCU against ZP4,0.208
7,ACUGUAAUUACUAAGAUCU against CXCR2,-1.37
8,UUUUGGGCCUCUGAACUCC against LCE1B,0.31
9,UCUGUUAAUGCUAUUCUCC against C2orf61,0.146
10,UUGUAUUCCACAGAAGUAA against SLC25A41,0.115
11,AACGGUAGAAGCUGCAUGC against NOP58,-1.46
12,AAACGAUCAUGGUCUCUGC against COPA,-3.42
13,UAUGGACCCAUCAUACUGG against CADM4,0.833
14,UCCCUAACAAAGCAUGUAC against ISL1,-0.138
15,UCUCCUCAAAGCACCAGCC against LOC653712,-0.019
16,UCAGGAUCAUGAGUAGGCG against DEPDC5,1.12
17,UGUUUCGUAAACAUUCACC against FUT10,-0.285
18,UCGCUAUCCAUAUCAGAGG against GOLGA4,1.24
19,UUGAUCACCACUUCGGAGC against CHRM1,-0.914
20,UAACAUCUUGGAGCACUAC against CCDC54,-0.239
21,UUGAAGUUUGGAUAUUACC against GABPB2,-0.668

row,Sequence,seed-corrected z-score
1,UGGUUGAUUAGUAAAGCAC against C10orf113,-0.339
2,UGUAGAGAUGCGGUGGUCC against BIRC5,-2.18
3,UGUGAGAUCAGGAAUUGAC against TMEM65,-0.934
4,UCAAUCAUCCGUGAGUUGC against WBSCR22,0.315
5,UUGGAGUUCAGGAUCCUCU against MYO19,0.563
6,UCAUGUGGCAUUUCUGGGA against LOC642852,-2.43
7,UUGGUAGACACCUCCUUGU against KRT13,0.268
8,UUUGCUCCCUUCACUCUGC against DVL1,0.689
9,UCAUUUAGCUUUACCACCC against AHCYL1,0.0585
10,AUAGCUGCGAACAAAGGCC against ZNF404,-6.09
11,CAGCCAUCUAGGAUGAGCC against RPL10P8,-0.668
12,UUCCAGACCAUGAGAUGCC against PIGO,-0.121
13,UUCGAUAGAAUUUGAAAGC against SUGP2,-2.02
14,UUUGUUGGUAGCGAUGCAC against MYPN,-2.09
15,UAAGUUCUUAGAGUUUUGG against TP53TG3,0.271
16,UUCACGGUCACAUUGCGCG against MAG,-0.22
17,UGAGUCAUCCACGCAGUUC against PSCA,0.371
18,UUUGUUGGGAUGUUGGGUG against SPATA12,-2.1
19,AAAGUUACGCACCCAAUUG against GBA,0.249
20,UGUCUUGUAGAUUUCCACC against TATDN1,-0.0339
21,UGAGCAUUUAUUGUGAGUG against OR2T6,-0.244

row,Sequence,seed-corrected z-score
1,AAGGUGAUAAGUACAGUCA against LINC00977,0.26
2,AAAGUGACUAUUGUCAGGU against OR5M10,-0.162
3,UUCUAGAUUAUUAUAGGAC against LRFN5,-0.0413
4,AACCUUUAACUUGUGCUCC against ELAC2,0.641
5,UAGUGUAAACAAGAAGUUG against ABHD10,0.996
6,UAAUGCUUGAGGCACUUGG against CALHM2,0.134
7,UCUCUGAUGAGCAUUAAGG against ZNF26,-0.977
8,UAUGUCUUCACGCAGCCGC against PI4KAP2,-1.12
9,UUCGAUCAAAAUACAAGGC against GLDN,-0.856
10,AUUGAGGUAGGAGCCGUCG against FGFRL1,-2.32
11,UGAUUUAAUCUUGCCGCCC against PHLDB1,0.669
12,UUUCUCAACUGCAUGAAAG against LINC00264,-0.13
13,UACUAGAGCAGUGUCUGAG against DNPH1,0.502
14,UUUCGGUACGUGUAGUAGC against STRA6,0.803
15,AACAGGCUCAGGGAUAUUG against MORN2,-1.84
16,AAAACUUCAAAUACCAUGC against SRPK1,-1.05
17,UAAGGUAAUGAUUACCACC against RBKS,-0.288
18,UUUCAUCUCAUCGAGGAAG against LDOC1,-2.02
19,GAAUGUAGCAAAUGAGUCG against MT1H,0.588
20,UUCUUAGCCGCGAUGGUCU against DES,0.351
21,AGAAGUUUUUGCUCUGUCC against DYRK4,0.321
